Source: the supplement of paper PMC10849652
Of roughly 8,800 targets only a part is listed; those with a hit were picked by preference. About 0.5% of all pairs of compound and target were hits.

Key:
Assay in all cases: log2 fold change, soluble protein after heating vs DMSO (PISA); higher = thermal stabilisation; K562 lysate, 10 uM; active = over 0.2 and 3.5 SD of the protein, either way, in both replicates (recomputed)
[1] = compound: Cc1cn(-c2cc(NC(=O)c3ccc(C)c(Nc4nccc(-c5cccnc5)n4)c3)cc(C(F)(F)F)c2)cn1 [nilotinib]
How it was run: (§1)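 Dounce homogenisation of K562 pellets in PBS pH 7.4 with 1 mM MgCl2 produced a crude extract, used at 1 mg/mL protein. Exposure to 10 μM compound lasted 30 min, and aliquots were then heated for 3 min across 48°C-58°C, pooled and brought to 0.5% NP-40 at 4°C. The supernatant after 21,000xg for 90 min was quantified by TMTpro 16plex LC-MS/MS with channel sums equalised. Duplicate values are given as log-two fold change in thermal stability relative to solvent controls.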

[2] = compound: Cc1nc(Nc2n[nH]c3c2CN(C(=O)N[C@H](CN(C)C)c2ccccc2)C3(C)C)c2sccc2n1
How it was run: as §1

[3] = compound: Cc1nc(Nc2ncc(C(=O)Nc3c(C)cccc3Cl)s2)cc(N2CCN(CCO)CC2)n1 [dasatinib]
How it was run: as §1

[4] = compound: Cc1ncc(-c2ccnc(Nc3ccc(S(C)(=O)=O)cc3)n2)n1C(C)C
How it was run: as §1

[5] = compound: Cn1cc(-c2ccc3c(c2)CCN3C(=O)Cc2cccc(C(F)(F)F)c2)c2c(N)ncnc21
How it was run: as §1

[6] = compound: Cn1cncc1[C@@](N)(c1ccc(Cl)cc1)c1ccc2c(c1)c(-c1cccc(Cl)c1)cc(=O)n2C [tipifarnib]
How it was run: as §1

[7] = compound: NC(=O)c1cnc(N[C@@H]2CCCC[C@@H]2N)nc1Nc1cccc(-n2nccn2)c1
How it was run: as §1

[8] = compound: NC1(c2ccc(-c3nc4ccn5c(=O)[nH]nc5c4cc3-c3ccccc3)cc2)CCC1
How it was run: as §1

[9] = compound: NCC(=O)Nc1ccc(-n2nc(C(F)(F)F)cc2-c2ccc3c(ccc4ccccc43)c2)cc1
How it was run: as §1

[10] = compound: O=C(CCCCCCC(=O)Nc1ccccc1)NO [vorinostat]
How it was run: as §1

[11] = compound: O=C(O)c1ccc2c(c1)nc(Nc1cccc(Cl)c1)c1ccncc12 [silmitasertib]
How it was run: as §1

[12] = compound: c1cn2cc(-c3ccc4cn[nH]c4c3)nc(Nc3ccc(N4CCOCC4)cc3)c2n1 [entospletinib]
How it was run: as §1

[13] = compound: Cn1cc(CNCC2CCN(c3ncc(C(=O)NO)cn3)CC2)c2ccccc21 [quisinostat]
How it was run: as §1

[14] = compound: NC(=O)Nc1cc(-c2cccc(F)c2)sc1C(=O)N[C@H]1CCCNC1
How it was run: as §1

[15] = compound: O=C1NC(=O)C(c2cnc3ccccn23)=C1c1cn2c3c(cc(F)cc13)CN(C(=O)N1CCCCC1)CC2
How it was run: as §1

Measured: log2 fold change

UBXN2B (UniProt Q14CS0)
inactive: [1] -0.04 | [2] -0.068 | [3] 0.08 | [4] -0.208 | [5] -0.099 | [6] 0.021 | [7] -0.024 | [8] -0.06 | [9] 0.095 | [10] 0.085 | [11] 0.053 | [12] -0.032

UBA1 (UniProt P22314)
Chain of UniProt P22314 (P22314 whole entry, looked up): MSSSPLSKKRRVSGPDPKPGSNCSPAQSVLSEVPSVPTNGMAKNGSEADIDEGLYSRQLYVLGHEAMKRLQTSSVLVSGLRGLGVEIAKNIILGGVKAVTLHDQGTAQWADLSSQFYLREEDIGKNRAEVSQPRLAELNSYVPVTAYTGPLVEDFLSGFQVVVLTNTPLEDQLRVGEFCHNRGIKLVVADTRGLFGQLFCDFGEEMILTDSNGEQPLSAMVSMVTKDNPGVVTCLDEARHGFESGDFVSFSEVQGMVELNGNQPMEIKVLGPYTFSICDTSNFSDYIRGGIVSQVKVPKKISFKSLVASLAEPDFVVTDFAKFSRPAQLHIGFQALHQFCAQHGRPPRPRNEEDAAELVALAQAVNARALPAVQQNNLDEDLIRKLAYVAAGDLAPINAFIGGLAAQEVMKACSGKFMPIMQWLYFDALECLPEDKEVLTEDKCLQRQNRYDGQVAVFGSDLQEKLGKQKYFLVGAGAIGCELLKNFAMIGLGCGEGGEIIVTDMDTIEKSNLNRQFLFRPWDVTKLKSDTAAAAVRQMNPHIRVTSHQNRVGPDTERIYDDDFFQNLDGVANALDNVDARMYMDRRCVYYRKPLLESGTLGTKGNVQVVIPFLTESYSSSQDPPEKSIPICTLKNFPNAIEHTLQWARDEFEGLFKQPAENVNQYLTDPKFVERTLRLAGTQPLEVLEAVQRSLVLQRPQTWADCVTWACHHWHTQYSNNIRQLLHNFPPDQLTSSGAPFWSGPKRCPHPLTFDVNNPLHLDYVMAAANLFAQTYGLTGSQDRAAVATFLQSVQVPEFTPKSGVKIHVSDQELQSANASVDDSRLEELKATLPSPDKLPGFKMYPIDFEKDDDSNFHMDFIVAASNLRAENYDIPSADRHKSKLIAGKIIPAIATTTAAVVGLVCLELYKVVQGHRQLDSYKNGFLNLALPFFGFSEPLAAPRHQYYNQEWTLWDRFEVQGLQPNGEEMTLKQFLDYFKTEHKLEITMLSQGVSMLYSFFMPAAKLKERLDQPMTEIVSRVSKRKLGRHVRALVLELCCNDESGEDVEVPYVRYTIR
active: [10] -0.371
inactive: [1] -0.004 | [2] 0.014 | [3] -0.026 | [4] 0.002 | [5] 0.028 | [13] -0.019 | [6] -0.01 | [14] 0.019 | [7] 0.008 | [8] -0.011 | [9] 0.018 | [11] 0.01 | [15] -0.003 | [12] 0.02

TCF4 (UniProt P15884)
inactive: [1] -0.004 | [2] -0.139 | [3] 0.077 | [4] -0.057 | [5] 0.01 | [13] 0.161 | [6] -0.147 | [14] 0.064 | [7] 0.016 | [15] 0.078 | [12] -0.074

TIMELESS (UniProt Q9UNS1)
inactive: [1] 0.018 | [2] -0.039 | [3] -0.082 | [4] 0.024 | [5] 0.005 | [13] -0.137 | [6] -0.052 | [14] 0.045 | [7] 0.029 | [8] -0.035 | [9] 0 | [11] 0.018 | [15] 0.062 | [12] 0.017
active: [10] -0.412

UBAP2 (UniProt Q5T6F2)
Chain of UniProt Q5T6F2 (Q5T6F2 whole entry, looked up): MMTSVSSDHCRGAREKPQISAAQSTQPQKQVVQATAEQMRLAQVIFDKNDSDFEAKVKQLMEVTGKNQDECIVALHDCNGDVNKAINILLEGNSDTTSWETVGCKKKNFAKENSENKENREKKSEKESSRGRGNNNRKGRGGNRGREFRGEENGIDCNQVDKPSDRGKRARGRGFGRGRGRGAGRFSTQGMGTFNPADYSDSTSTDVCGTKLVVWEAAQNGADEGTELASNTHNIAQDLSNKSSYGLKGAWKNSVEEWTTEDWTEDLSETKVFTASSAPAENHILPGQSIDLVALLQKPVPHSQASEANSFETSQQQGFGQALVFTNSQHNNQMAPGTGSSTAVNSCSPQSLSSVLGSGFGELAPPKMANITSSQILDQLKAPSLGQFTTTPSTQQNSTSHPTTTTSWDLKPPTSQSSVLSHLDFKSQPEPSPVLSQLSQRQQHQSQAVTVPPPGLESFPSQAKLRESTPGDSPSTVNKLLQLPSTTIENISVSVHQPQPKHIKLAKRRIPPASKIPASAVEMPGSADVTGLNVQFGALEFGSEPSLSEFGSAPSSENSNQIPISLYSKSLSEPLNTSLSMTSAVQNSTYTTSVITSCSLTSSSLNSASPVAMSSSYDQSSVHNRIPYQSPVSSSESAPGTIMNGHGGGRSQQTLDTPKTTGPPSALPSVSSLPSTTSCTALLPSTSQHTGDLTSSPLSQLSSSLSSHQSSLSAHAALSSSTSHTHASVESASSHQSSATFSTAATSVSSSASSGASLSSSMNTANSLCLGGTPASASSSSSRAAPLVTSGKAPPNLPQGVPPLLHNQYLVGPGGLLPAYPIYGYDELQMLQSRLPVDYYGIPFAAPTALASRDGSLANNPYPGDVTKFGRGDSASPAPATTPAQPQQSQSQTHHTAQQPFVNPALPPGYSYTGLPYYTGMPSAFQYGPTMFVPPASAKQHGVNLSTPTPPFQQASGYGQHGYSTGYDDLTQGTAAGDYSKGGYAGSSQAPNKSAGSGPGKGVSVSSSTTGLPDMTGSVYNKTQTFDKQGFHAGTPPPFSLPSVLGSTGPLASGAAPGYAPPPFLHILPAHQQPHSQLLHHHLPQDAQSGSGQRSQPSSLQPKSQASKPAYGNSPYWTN
inactive: [1] -0.093 | [2] 0.008 | [3] -0.042 | [4] 0.021 | [5] -0.023 | [13] -0.008 | [6] -0.073 | [14] 0.019 | [7] 0.016 | [8] 0.029 | [9] 0.031 | [10] 0.03 | [11] -0.007 | [15] 0 | [12] -0.013

TLE3 isoform 5 (UniProt Q04726)
inactive: [1] 0.142 | [2] -0.174 | [3] -0.007 | [4] -0.06 | [5] 0.028 | [13] -0.102 | [6] 0.05 | [14] -0.009 | [7] 0.024 | [8] 0.058 | [10] 0.144 | [11] 0.019 | [15] -0.058 | [12] -0.002

TNPO3 (UniProt Q9Y5L0)
Chain of UniProt Q9Y5L0 (Q9Y5L0 whole entry, looked up): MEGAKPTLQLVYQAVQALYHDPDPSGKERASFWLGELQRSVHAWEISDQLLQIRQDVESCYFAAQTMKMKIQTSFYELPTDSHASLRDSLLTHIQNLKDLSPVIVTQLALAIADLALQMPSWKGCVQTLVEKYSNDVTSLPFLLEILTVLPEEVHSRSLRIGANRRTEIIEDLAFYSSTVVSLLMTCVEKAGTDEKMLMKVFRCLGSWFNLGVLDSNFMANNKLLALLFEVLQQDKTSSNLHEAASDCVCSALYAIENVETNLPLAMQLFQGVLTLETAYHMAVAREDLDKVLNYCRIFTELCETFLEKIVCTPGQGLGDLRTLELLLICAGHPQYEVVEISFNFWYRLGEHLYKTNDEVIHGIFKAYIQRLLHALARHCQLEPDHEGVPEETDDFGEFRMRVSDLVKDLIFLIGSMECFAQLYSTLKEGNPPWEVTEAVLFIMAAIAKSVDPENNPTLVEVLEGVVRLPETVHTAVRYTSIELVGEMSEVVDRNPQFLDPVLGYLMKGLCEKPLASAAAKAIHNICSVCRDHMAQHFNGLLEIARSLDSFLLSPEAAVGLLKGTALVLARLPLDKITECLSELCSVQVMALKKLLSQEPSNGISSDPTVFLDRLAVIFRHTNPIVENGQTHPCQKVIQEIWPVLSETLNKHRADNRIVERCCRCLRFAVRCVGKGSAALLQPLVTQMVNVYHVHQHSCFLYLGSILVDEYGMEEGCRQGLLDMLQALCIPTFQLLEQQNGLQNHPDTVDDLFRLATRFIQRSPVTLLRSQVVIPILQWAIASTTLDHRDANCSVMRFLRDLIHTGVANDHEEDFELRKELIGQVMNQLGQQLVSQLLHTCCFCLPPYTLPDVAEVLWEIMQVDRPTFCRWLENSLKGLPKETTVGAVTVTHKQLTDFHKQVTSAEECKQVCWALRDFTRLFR
active: [10] -0.317
inactive: [1] -0.016 | [2] 0.017 | [3] 0 | [4] 0.003 | [5] 0.009 | [13] -0.001 | [6] 0.001 | [14] -0.002 | [7] -0.016 | [8] -0.01 | [9] 0.017 | [11] 0.015 | [15] 0.009 | [12] 0.022

TRMT2A (UniProt Q8IZ69)
active: [10] -0.366
inactive: [1] -0.034 | [2] -0.011 | [3] -0.018 | [4] -0.011 | [5] 0.013 | [13] -0.023 | [6] -0.007 | [14] 0.016 | [7] -0.002 | [8] -0.012 | [9] -0.012 | [11] 0.034 | [15] -0.007 | [12] 0.002

TBCE (UniProt Q15813)
Chain of UniProt Q15813 (Q15813 whole entry, looked up): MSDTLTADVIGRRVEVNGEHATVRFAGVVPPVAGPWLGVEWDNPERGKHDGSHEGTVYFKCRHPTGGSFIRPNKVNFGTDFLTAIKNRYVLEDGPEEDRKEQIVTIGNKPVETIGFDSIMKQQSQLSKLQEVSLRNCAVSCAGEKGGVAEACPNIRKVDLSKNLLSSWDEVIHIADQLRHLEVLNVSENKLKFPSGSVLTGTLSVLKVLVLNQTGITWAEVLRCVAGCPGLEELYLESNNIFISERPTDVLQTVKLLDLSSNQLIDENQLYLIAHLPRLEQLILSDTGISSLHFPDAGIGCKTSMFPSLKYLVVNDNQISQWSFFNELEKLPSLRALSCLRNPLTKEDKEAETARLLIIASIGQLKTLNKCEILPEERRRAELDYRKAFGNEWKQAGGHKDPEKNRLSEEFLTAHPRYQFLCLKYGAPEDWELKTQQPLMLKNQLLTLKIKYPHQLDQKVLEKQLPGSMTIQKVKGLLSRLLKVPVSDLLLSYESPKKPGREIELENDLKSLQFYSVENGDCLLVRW
inactive: [1] -0.001 | [2] -0.008 | [3] -0.012 | [4] -0.01 | [5] 0.049 | [13] -0.025 | [6] -0.005 | [14] 0.033 | [7] 0.015 | [8] -0.041 | [9] -0.029 | [11] 0.018 | [15] -0.025 | [12] 0.021
active: [10] -0.27

TUBGCP4 (UniProt Q9UGJ1)
Chain of UniProt Q9UGJ1 (Q9UGJ1 whole entry, looked up): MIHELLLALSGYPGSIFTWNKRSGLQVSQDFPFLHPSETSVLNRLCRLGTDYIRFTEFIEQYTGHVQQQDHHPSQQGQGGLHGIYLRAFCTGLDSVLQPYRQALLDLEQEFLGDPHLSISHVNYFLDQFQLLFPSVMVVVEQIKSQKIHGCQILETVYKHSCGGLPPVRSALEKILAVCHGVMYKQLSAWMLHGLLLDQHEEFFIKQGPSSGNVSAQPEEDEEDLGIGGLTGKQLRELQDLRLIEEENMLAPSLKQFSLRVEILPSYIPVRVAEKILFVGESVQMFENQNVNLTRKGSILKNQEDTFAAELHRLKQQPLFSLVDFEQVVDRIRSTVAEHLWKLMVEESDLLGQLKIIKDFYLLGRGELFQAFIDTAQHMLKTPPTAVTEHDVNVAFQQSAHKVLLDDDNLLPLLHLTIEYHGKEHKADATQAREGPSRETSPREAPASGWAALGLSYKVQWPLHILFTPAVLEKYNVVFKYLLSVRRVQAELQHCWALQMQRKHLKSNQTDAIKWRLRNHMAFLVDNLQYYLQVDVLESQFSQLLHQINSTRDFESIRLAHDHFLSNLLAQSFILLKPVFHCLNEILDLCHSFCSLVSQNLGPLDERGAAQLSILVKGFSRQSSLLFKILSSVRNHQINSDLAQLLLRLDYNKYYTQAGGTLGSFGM
inactive: [1] -0.028 | [2] 0.008 | [3] -0.046 | [4] 0.001 | [5] 0.018 | [13] -0.027 | [6] 0.008 | [14] 0.069 | [7] 0.034 | [8] 0.01 | [9] -0.11 | [11] 0.003 | [15] 0.02 | [12] 0.038
active: [10] -0.219

TERF2IP (UniProt Q9NYB0)
inactive: [1] 0.012 | [2] 0.013 | [3] 0.018 | [4] 0.009 | [5] 0.005 | [13] 0.024 | [6] -0.012 | [14] 0.011 | [7] -0.017 | [8] -0.003 | [9] 0.038 | [10] 0.072 | [11] 0.008 | [15] 0.011 | [12] 0.011

TJP1 (UniProt G3V1L9)
active: [10] -0.484
inactive: [1] 0.093 | [2] 0.051 | [3] 0.083 | [4] 0.11 | [5] -0.139 | [13] 0.137 | [6] -0.078 | [14] 0.022 | [8] -0.08 | [9] -0.044 | [11] -0.061 | [15] 0.127

TASP1 (UniProt Q9H6P5)
inactive: [1] -0.319 | [2] -0.062 | [3] -0.124 | [4] 0.077 | [5] -0.003 | [13] -0.094 | [6] 0.089 | [14] 0.046 | [7] -0.053 | [8] -0.056 | [11] -0.018 | [15] 0.029 | [12] 0.21
active: [10] 0.481

TLK2 isoform 2 (UniProt Q86UE8)
inactive: [1] -0.008 | [2] 0.243 | [3] -0.004 | [4] 0.162 | [5] 0.007 | [13] -0.099 | [6] 0.005 | [14] 0.073 | [7] 0.048 | [8] -0.035 | [9] 0.019 | [10] -0.24 | [11] 0.057 | [15] 0.118 | [12] -0.135

TXNIP (UniProt Q9H3M7)
inactive: [1] 0.091 | [2] 0.038 | [3] -0.023 | [4] -0.026 | [5] 0.012 | [13] -0.077 | [6] -0.022 | [14] 0.029 | [8] 0.005 | [9] -0.076 | [11] 0.04 | [15] -0.051 | [12] 0.024
active: [10] -0.399

TUBA1B (UniProt P68363)
Chain of UniProt P68363 (P68363 whole entry, looked up): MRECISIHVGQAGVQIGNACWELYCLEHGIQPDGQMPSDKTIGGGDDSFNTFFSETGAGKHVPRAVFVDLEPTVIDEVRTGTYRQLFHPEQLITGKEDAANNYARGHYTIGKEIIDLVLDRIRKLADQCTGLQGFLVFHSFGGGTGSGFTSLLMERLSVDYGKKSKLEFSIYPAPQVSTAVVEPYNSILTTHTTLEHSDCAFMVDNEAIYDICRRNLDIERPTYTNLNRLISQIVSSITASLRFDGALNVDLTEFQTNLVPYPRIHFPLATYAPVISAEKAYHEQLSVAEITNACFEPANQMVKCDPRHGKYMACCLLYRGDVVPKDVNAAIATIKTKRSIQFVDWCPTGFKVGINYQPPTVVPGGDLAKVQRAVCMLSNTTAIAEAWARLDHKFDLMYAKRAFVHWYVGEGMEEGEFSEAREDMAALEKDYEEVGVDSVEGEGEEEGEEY
active: [10] -0.66
inactive: [1] -0.043 | [2] -0.009 | [3] -0.051 | [4] -0.036 | [5] 0.01 | [13] -0.021 | [6] 0.002 | [14] 0.041 | [7] 0.002 | [8] -0.013 | [9] -0.005 | [11] 0.018 | [15] 0.026 | [12] 0.01

TECR (UniProt Q9NZ01)
Chain of UniProt Q9NZ01 (Q9NZ01 whole entry, looked up): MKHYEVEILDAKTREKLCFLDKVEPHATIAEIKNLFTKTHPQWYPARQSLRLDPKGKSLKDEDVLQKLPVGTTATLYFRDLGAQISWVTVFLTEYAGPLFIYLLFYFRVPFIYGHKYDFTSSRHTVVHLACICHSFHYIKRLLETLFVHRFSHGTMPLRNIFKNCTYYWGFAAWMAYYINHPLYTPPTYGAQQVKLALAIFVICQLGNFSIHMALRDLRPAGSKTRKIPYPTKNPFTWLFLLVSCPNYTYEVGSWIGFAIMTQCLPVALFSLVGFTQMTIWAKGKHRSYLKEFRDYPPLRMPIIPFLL
inactive: [1] -0.06 | [2] 0.018 | [3] -0.062 | [4] -0.011 | [5] -0.043 | [13] -0.024 | [6] -0.09 | [14] 0.041 | [7] -0.009 | [8] -0.047 | [9] -0.031 | [10] 0.024 | [11] 0.076 | [15] 0.032 | [12] 0.033

TUBB4A (UniProt P04350)
inactive: [1] 0.027 | [2] -0.026 | [3] 0.003 | [4] -0.023 | [5] 0.067 | [13] -0.196 | [6] 0.027 | [14] 0.085 | [7] 0.011 | [8] 0.023 | [11] 0.065 | [15] 0.095 | [12] -0.056
active: [10] -0.448

TUBAL3 (UniProt A6NHL2)
inactive: [1] 0.068 | [2] -0.189 | [3] -0.074 | [4] 0.103 | [5] 0.082 | [6] 0.141 | [7] -0.025 | [8] -0.142 | [9] 0.083 | [10] -0.195 | [11] 0.069 | [12] -0.026

TOX4 (UniProt O94842)
inactive: [1] -0.056 | [2] -0.019 | [3] 0.001 | [4] 0.073 | [5] 0.009 | [13] -0.018 | [6] -0.02 | [14] -0.017 | [7] 0.017 | [8] 0.034 | [9] -0.021 | [10] -0.018 | [11] -0.037 | [15] -0.025 | [12] -0.006
